61 molecules from PubChem BioAssay AID778 (Sanford-Burnham Center for Chemical Genomics, 2007) can be followed below.

Hit rate of the full screen: of about 96,000 compounds, about 20,000 (21%) were called active. Only a sample is shown. Values without a mark were called inactive.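 How the source made its calls: active means CYP2C19 inhibition above a set limit at 5 µM in the primary screen (cut at about 50% in these data); inactive means the rest.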

What is called inhibition is the drop in the measured response relative to a control, in per cent.

In the assay the target is Cytochrome P450 2C19 (Homo sapiens) (UniProt P33261). Nature of the assay: blockers of cytochrome P450 2C19 activity – biochemical, luminescence, ADME assay, primary screen (AID 778).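 Further: plate controls were negative control wells for no effect and 2.5 mM tranylcypromine positive control for full effect.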 Particulars: CYP2C19 Supersomes, luciferin-H EGE luminescence, 30 min; at 5 µM; stronger effect = higher value.
Chain of Cytochrome P450 2C19 (Homo sapiens) (P33261 whole entry, looked up): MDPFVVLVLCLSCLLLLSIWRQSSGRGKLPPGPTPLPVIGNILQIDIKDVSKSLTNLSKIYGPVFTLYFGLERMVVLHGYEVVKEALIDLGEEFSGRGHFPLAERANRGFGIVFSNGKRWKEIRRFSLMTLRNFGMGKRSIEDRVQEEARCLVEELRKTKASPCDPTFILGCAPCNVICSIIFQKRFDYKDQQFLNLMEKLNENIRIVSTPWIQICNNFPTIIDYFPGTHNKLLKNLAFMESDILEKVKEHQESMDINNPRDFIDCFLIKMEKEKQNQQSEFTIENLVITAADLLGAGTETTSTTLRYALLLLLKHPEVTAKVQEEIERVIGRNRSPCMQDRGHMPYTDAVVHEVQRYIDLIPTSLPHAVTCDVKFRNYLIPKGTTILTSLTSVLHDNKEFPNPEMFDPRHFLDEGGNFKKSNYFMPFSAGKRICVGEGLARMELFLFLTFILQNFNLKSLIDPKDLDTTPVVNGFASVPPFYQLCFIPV
With `CN=C1SC(C(=O)O)CC(=O)N1C` (stereo unspecified), the inhibition is -3.4%.

For the molecule `COC(=O)C1=C(C)Nc2ncnn2C1c1ccco1` (stereo unspecified), the inhibition was -5.4%.

For the molecule `CCc1nc(Nc2ccc3nccnc3c2)c2oc3ccccc3c2n1`, the inhibition was -11.6%.

Turning to `CC(C)Oc1ccc(C2NC(=O)NC2=O)cc1` (stereo unspecified), the inhibition was -16.7%.

On to `CN1CC(c2ccccc2)C2(COc3ccccc3C2=O)C12C(=O)Nc1ccccc12` (stereo unspecified), for which the inhibition is 46.7%.

Take `Cc1nn(Cc2ccccc2)c(Cl)c1C(=O)OC1CCOC1=O` (stereo unspecified): the inhibition was 63.5% (active).

Turning to `Cc1cc(Nc2ccccc2)nc(N)n1`, the inhibition was -8.2%.

Regarding `COc1ccc(C(=O)CSc2n[nH]c(N)n2)cc1`, the inhibition was 4.5%.

As for `Cc1cc(C)c2nc(N3CCCC3)c(C#N)cc2c1`, the inhibition is -2.3%.

With `Cc1ccccc1NC(=O)NCc1ccco1`, the inhibition is -11.9%.

In the case of `O=C(CC12CC3CC(CC(C3)C1)C2)Nc1ccc2c(c1)COC2=O`, the inhibition was 12.8%.

Consider `N/C(=N\OC(=O)CCC1CCCCC1)c1ccccn1`, for which the inhibition was 5.1%.

Take `COc1c(C(=O)N2CCCC2)ccc2ccccc12`: the inhibition was 53% (active).

As to `O=C(c1ccco1)N1CCN=C1SCc1cccc(Cl)c1`, the inhibition was 20.6%.

On to `O=C(O)c1ccc(F)c(S(=O)(=O)Nc2ccccc2)c1`, for which the inhibition was 7.1%.

In the case of `CCOC(=O)C1CCCN(C(=O)CN(c2ccc(OC)cc2)S(=O)(=O)c2c(C)noc2C)C1` (stereo unspecified), the inhibition was 12.3%.

Turning to `CC1CN(C(=O)CN2C(=O)NC(C)(c3ccccc3)C2=O)CC(C)O1` (stereo unspecified), the inhibition is -12.4%.

As to `CCOC(=O)c1cnc(SCC(=O)NCc2ccco2)nc1N`, the inhibition is -1.2%.

For `O=C(Nc1cc(-c2nn(CC(=O)N3CCCCC3)c(=O)c3ccccc23)ccc1N1CCOCC1)c1ccc(Cl)cc1`, the inhibition was 7.3%.

With `O=C(NCc1ccc(Cl)cc1)c1cc2c(nc3sccn32)s1`, the inhibition was 14.8%.

Consider `CCOc1ccc(OCC)c(NC(=O)CN(C)S(=O)(=O)c2cccc3nsnc23)c1`, for which the inhibition was 60.4% (active).

With `CCOC(=O)C1CCN(C(=O)Nc2ccc(Cl)cc2)CC1`, the inhibition was 63.1% (active).

Turning to `O=C(CSc1nnc(-c2ccccc2)o1)N1CCOCC1`, the inhibition was -12.3%.

As to `COc1cccc(NC(=O)c2ccccc2SC)c1`, the inhibition was 6.7%.

`CCOc1ccccc1-n1c(SCC(=O)N2CCCC2)nnc1-c1ccoc1C`: the inhibition was 2%.

For the molecule `CCCCNC(=O)c1ccccc1NC(=O)c1ccccc1N(C)S(C)(=O)=O`, the inhibition is 14.4%.

For `CCn1c(=N)c(S(=O)(=O)c2ccc(F)cc2)cc2c(=O)n3ccccc3nc21`, the inhibition is 69.6% (active).

`Nc1nc(SCc2ccccc2Cl)n[nH]1`: the inhibition was 0.1%.

For the molecule `CC(=O)N(CN1C(=O)C2CC=CCC2C1=O)c1cccc(Cl)c1` (stereo unspecified), the inhibition was 46.5%.

Regarding `COc1cccc(N(CC(=O)NCCSc2ccccn2)S(C)(=O)=O)c1`, the inhibition is 53.8% (active).

With `CCc1ccc(N(CC)c2ncnc3nc[nH]c23)cc1`, the inhibition is 14.9%.

On to `O=C(OCC(=O)N1CCCC1)c1ccco1`, for which the inhibition was 0.8%.

In the case of `COc1ccc(C)cc1NC(=O)c1[nH]c(C)c(C(C)=O)c1C`, the inhibition was 51.5% (active).

As for `O=C(Nc1ccc2c(c1)OCCO2)c1cnccn1`, the inhibition was 14.5%.

With `CCOC(=O)C1CCN(C(=O)C2CCN(S(=O)(=O)CC)CC2)CC1`, the inhibition is -18.2%.

As to `Cc1ccccc1N1CC(c2nc3ccccc3[nH]2)CC1=O` (stereo unspecified), the inhibition is 81.9% (active).

Regarding `O=S(=O)(O)c1nc2ccccc2n1Cc1ccc(Cl)cc1Cl`, the inhibition is 11.3%.

With `CCOC(=O)N1CCN(c2c(NCCCN3CCCC(C)C3)c(=O)c2=O)CC1` (stereo unspecified), the inhibition is 4.3%.

For `COc1ccc(C2CC(c3ccc(Cl)cc3Cl)Nc3nc(N)nn32)cc1OC` (stereo unspecified), the inhibition is -12.5%.

Consider `CS(=O)(=O)Nc1cccc(C2=NN(S(=O)(=O)c3ccccc3)C(c3cccs3)C2)c1` (stereo unspecified), for which the inhibition is 72.2% (active).

In the case of `COc1ccc(OC)c(C(=O)c2coc3ccc(O)c(CN4CCOCC4)c23)c1`, the inhibition is 52.4% (active).

On to `CCNC(=O)CN(c1ccc(C)cc1)S(=O)(=O)c1ccc(SC)cc1`, for which the inhibition is 75.6% (active).

`Cc1n[nH]c(=S)n1/N=C/c1ccc(Br)o1`: the inhibition was -3.6%.

As for `O=C(COC(=O)c1ccccc1SCC(=O)NC1CCCCC1)NC1CCCCC1`, the inhibition is 12.2%.

As for `O=C(O)CCN1C(=O)CC2(CCCCC2)C1=O`, the inhibition is -6.7%.

For the molecule `CC(=O)c1cccc(NC(=O)Nc2ccc(C)cc2)c1`, the inhibition was -13.3%.

As for `Cc1cccc(C(=O)Nc2ccccc2-c2nnn(CC(=O)Nc3ccc4c(c3)OCCO4)n2)c1`, the inhibition is -12.5%.

Turning to `Cc1nc(NC(=O)c2cccc(Cl)c2)sc1-c1csc(Nc2cccc(Cl)c2)n1`, the inhibition was -18.9%.

On to `OCCNc1nc2ccccc2[nH]1`, for which the inhibition is -4.7%.

Turning to `O=C(CN1C(=O)C2C3C=CC(C3)C2C1=O)Nc1nc(-c2ccccn2)cs1` (stereo unspecified), the inhibition was -13.1%.

Take `O=c1c2ccccc2nc2n1C1(CCCCC1)Cc1ccccc1-2`: the inhibition was 74.3% (active).

As to `CCn1c(SCC(=O)c2ccc(Cl)s2)nnc1-c1cccs1`, the inhibition was 94.2% (active).

As to `O=C(CSc1nnnn1C1CCCC1)Nc1ccc2c(c1)OCCO2`, the inhibition is 68.5% (active).

Take `COc1cccc(C(=O)Nc2c3c(nn2-c2cccc(C)c2C)CS(=O)(=O)C3)c1OC`: the inhibition is -2.2%.

`O=C(c1cccc(F)c1)N1CCN(c2ccc([N+](=O)[O-])c(N3CCCCC3)c2)CC1`: the inhibition is 49%.

On to `Cc1ccc(Cc2cnc(NC(=O)/C(C#N)=C/c3ccc(-c4cccc([N+](=O)[O-])c4)o3)s2)cc1`, for which the inhibition is -3.9%.

`O=C(NCCN1C(=O)C2C3C=CC(C3)C2C1=O)Nc1ccccn1` (stereo unspecified): the inhibition is -10.2%.

Consider `Cc1ccc(NS(=O)(=O)c2c(C)[nH]c(=O)[nH]c2=O)cc1C`, for which the inhibition was 1.6%.

In the case of `Cc1ccc(C)c(NC(=O)C2CC(=O)N(C(C)C)C2)c1` (stereo unspecified), the inhibition was -10.6%.

Take `Cc1ccc(S(=O)(=O)NCCN2CCOCC2)cc1C`: the inhibition is 24.8%.

In the case of `CCOC(=O)c1c(NC(=S)Nc2ccccc2)sc2c1CCN(C)C2`, the inhibition is 26.5%.
